{"source": "PubChem BioAssay (NCATS)", "note": "Inconclusive results are not listed. Where a call stands in place of a potency, no number is given. The source made the active and inactive calls. Calls follow the shape of the dose curve; as a rule, active = well fitted inhibition curve with a large enough effect; inconclusive = small, poorly fitted or top-dose-only effect; inactive = flat fitted curve, though single readings scatter. Potency is read from the fitted curve at half-maximal effect."}
{"assay": "BET inhibitor-based combinations targeting novel dependencies in MECOM-rearranged (r) AML: AML-191 cell line (AID 2202236; also: nearly all actives have a fitted effect of over 35% in size)", "details": "AML-191 viability, CellTiter-Glo luminescence, 48 h; series mostly up to 46 µM", "in_short": "(§1)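 A 48 hr incubation preceded viability reading by CellTiter-Glo, with 15 min room-temperature development. Dose series had 11 points; normalization used DMSO and empty wells; AUC was computed and mean-centered per line as Z-AUC.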"}
{"smiles": "N[C@@H]1CN(c2c(F)cc3c(=O)c(C(=O)O)cn([C@@H]4C[C@@H]4F)c3c2Cl)CC12CC2", "Potency": "inactive"}
{"smiles": "CN1C(=O)[C@@H](NC(=O)c2cc(Cc3ccccc3)on2)COc2ccccc21", "Potency": "inactive"}
{"smiles": "C[C@@H](O[C@H]1OCCN(Cc2n[nH]c(=O)[nH]2)[C@@H]1c1ccc(F)cc1)c1cc(C(F)(F)F)cc(C(F)(F)F)c1", "Potency": "16.6 µM (active)"}
{"smiles": "CC(=O)CC(c1ccccc1)c1c(O)c2ccccc2oc1=O", "note": "(stereo not drawn)", "Potency": "inactive"}
{"smiles": "CC(C)n1c(=O)cc(N[C@@H](C)c2ccccc2)[nH]c1=O", "Potency": "inactive"}
{"smiles": "Clc1ccc(CCC(Cn2ccnc2)Sc2c(Cl)cccc2Cl)cc1", "note": "(stereo not drawn)", "Potency": "inactive"}
{"smiles": "Cc1ccc(C2=Nc3ccc(Cl)cc3OC2)cc1", "Potency": "inactive"}
{"smiles": "O=C(O)CNC(=O)c1nc(Cl)c2ccccc2c1O", "Potency": "inactive"}
{"smiles": "C/C(=N\\NC(=O)c1cccc(S(=O)(=O)N2CCOCC2)c1)c1cc(Cl)ccc1O", "Potency": "2.09 µM (active)"}
{"smiles": "C#CCN(C)CC1=Cc2ccccc2Oc2ccccc21", "Potency": "inactive"}
{"smiles": "CS[C@H]1SC[C@@H]2C(=O)N(C)[C@H](C(C)C)C(=O)OC[C@H](NC(=O)c3cnc4ccccc4n3)C(=O)N[C@H](C)C(=O)N(C)[C@H]1C(=O)N(C)[C@H](C(C)C)C(=O)OC[C@H](NC(=O)c1cnc3ccccc3n1)C(=O)N[C@H](C)C(=O)N2C", "Potency": "0.0132 µM (active)"}
{"smiles": "c1ccc(-c2nn3c(c2-c2ccnc4cc(OCCN5CCOCC5)ccc24)CCC3)nc1", "Potency": "18.6 µM (active)"}
{"smiles": "CNC(=O)[C@H](Cc1c[nH]c2ccccc12)NC(=O)[C@@H](CC(=O)NO)CC(C)C", "Potency": "inactive"}
{"smiles": "COc1cc(-c2cn(C)c(=O)c3cnccc23)cc(OC)c1CN(C)C", "Potency": "inactive"}
{"smiles": "COc1cc([C@@H](CC(=O)O)c2ccc(C)c(CN3C[C@@H](C)Oc4ccccc4S3(=O)=O)c2)cc2nnn(C)c12", "Potency": "inactive"}
{"smiles": "CC(=O)c1ccc2c(c1)c1cc(C(C)=O)ccc1n2CCNC(C)C", "Potency": "0.833 µM (active)"}
{"smiles": "COc1cc2c(NC3CCN(C)CC3)nc(N3CCCN(C)CC3)nc2cc1OCCCN(C)C", "Potency": "inactive"}
{"assay": "BET inhibitor-based combinations targeting novel dependencies in MECOM-rearranged (r) AML: AML-194 cell line (AID 2202237; also: nearly all actives have a fitted effect of over 40% in size)", "details": "AML-194 (MECOM-r AML) viability, CellTiter-Glo, 48 h; series mostly up to 46 µM", "in_short": "as §1"}
{"smiles": "CC(=O)O/N=C1\\C(=O)N(Cc2cc(Cl)ccc2Cl)c2ccc(Cl)cc21", "Potency": "2.63 µM (active)"}
{"smiles": "NC(=O)c1cc(F)cc2c1C(=O)N(C1CCN(C3CCC(F)(F)CC3)CC1)C2", "Potency": "inactive"}
{"smiles": "CN1N=C(N)c2cn([C@@H]3O[C@H](COP(=O)(O)O)[C@@H](O)[C@@H]3O)c3ncnc1c23", "Potency": "1.66 µM (active)"}
{"smiles": "O=C(NO)c1cnc(NC2(c3ccccc3)CC2)nc1", "Potency": "8.33 µM (active)"}
{"smiles": "C=CC(=O)N1CC[C@@H](Oc2nc(Nc3ccc(N4CCC(N5CCN(C)CC5)CC4)cc3)c(C(N)=O)nc2CC)C1", "Potency": "6.45 µM (active)"}
{"smiles": "C=CC(=O)Nc1cccc(Oc2nc(Nc3ccc(N4CCN(C)CC4)c(F)c3)nc3[nH]ccc23)c1", "Potency": "6.61 µM (active)"}
{"smiles": "O=C(/C=C/c1ccc(CN(CCO)CCc2c[nH]c3ccccc23)cc1)NO", "Potency": "0.332 µM (active)"}
{"smiles": "Cc1oc(=O)oc1CN1CCN(c2cc3c(cc2F)c(=O)c(C(=O)O)c2n3C(C)S2)CC1", "note": "(stereo not drawn)", "Potency": "inactive"}
{"smiles": "O=C(/C=C/c1cccnc1)NCCCCC1CCN(C(=O)c2ccccc2)CC1", "Potency": "inactive"}
{"smiles": "Cc1[nH]nc2ncc(C(=O)N3CCC[C@H]3c3ccc(Cl)cc3)cc12", "Potency": "inactive"}
{"smiles": "CCCCC[C@H](O)/C=C/[C@H]1[C@H](O)CC(=O)[C@@H]1CCCCCCC(=O)O", "Potency": "inactive"}
{"smiles": "COc1ccnc(CS(=O)c2nc3ccc(OC(F)F)cc3[nH]2)c1OC", "note": "(stereo not drawn)", "Potency": "inactive"}
{"smiles": "CC(=O)N[C@H]1CSSC[C@@H](C(N)=O)NC(=O)[C@H](C(C)C)NC(=O)[C@H](C)NC(=O)[C@H](Cc2cnc[nH]2)NC1=O", "Potency": "inactive"}
{"smiles": "N[C@@H]1CN(c2c(F)cc3c(=O)c(C(=O)O)cn([C@@H]4C[C@@H]4F)c3c2Cl)CC12CC2", "Potency": "inactive"}
{"smiles": "COc1ncc(Nc2ncc(C(C)N3CCN(S(C)(=O)=O)CC3)cc2-c2nc(C)nc(N)n2)cc1F", "note": "(stereo not drawn)", "Potency": "inactive"}
{"smiles": "CC(=O)CC(c1ccccc1)c1c(O)c2ccccc2oc1=O", "note": "(stereo not drawn)", "Potency": "inactive"}
{"smiles": "Cc1cc(C)c2c(c1)[C@@H](N(Cc1cc(C(F)(F)F)cc(C(F)(F)F)c1)c1nnn(C)n1)CCCN2CC1CCC(C(=O)O)CC1", "note": "(stereo partly drawn)", "Potency": "inactive"}
{"smiles": "Cc1ccc(C2=Nc3ccc(Cl)cc3OC2)cc1", "Potency": "inactive"}
{"smiles": "O=C(O)CNC(=O)c1nc(Cl)c2ccccc2c1O", "Potency": "inactive"}
{"smiles": "C/C(=N\\NC(=O)c1cccc(S(=O)(=O)N2CCOCC2)c1)c1cc(Cl)ccc1O", "Potency": "4.17 µM (active)"}
{"smiles": "C#CCN(C)CC1=Cc2ccccc2Oc2ccccc21", "Potency": "inactive"}
